In PubChem BioAssay (EPA / NIEHS):
Records with an inconclusive call do not appear. Activity calls are given as the source filed them. The calls were made as follows, unless noted: active = hit-call score of the fitted dose curve at least 0.9, where 1 is the maximum; inactive = score below 0.9.

Assays:
[1] = ATG_PXRE_CIS: Attagene CIS-FACTORIAL HepG2 Assay for human Pregnane X Receptor Element (PXRE) (AID 2282957); conditions: HepG2 Attagene CIS-FACTORIAL PXRE reporter, mRNA; actives raise or lower the signal
How it was run: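 Transfect HepG2 with MRTUs (cis promoter elements); dose chemical, incubate 24 h; isolate RNA, RT with oligo(dT), PCR, 6-FAM label, HpaI cut, CE. Gain/loss fit vs DMSO.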

[2] = ATG_RORE_CIS: Attagene CIS-FACTORIAL HepG2 Assay for human RAR-related Orphan Receptor Element (RORE) (AID 2282959); conditions: HepG2 Attagene cis-factorial RORE reporter, mRNA; actives raise or lower the signal
How it was run: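 Transfect HepG2 with MRTUs; treat 24 h; extract RNA; RT with oligo(dT); PCR with reporter-specific primers; 6-FAM primer extension; HpaI digest 2 h at 37 C; capillary electrophoresis. Fit vs DMSO, bidirectional.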

[3] = ATG_Sox_CIS: Attagene CIS-FACTORIAL HepG2 Assay for human SRY-box transcription factor (SOX) (AID 2282960); conditions: HepG2 Attagene cis-factorial SOX reporter, mRNA; actives raise or lower the signal
How it was run: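 Fluorescence-labelled cDNA fragments from reporter transcripts, sized by CE, give the signal. Cells: HepG2, transiently transfected with cis-regulated reporter units. Exposure 24 h; DMSO negative control; bidirectional curve fitting.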

[4] = biological target: Transcription factor Sp1 (Homo sapiens) (UniProt P08047); experiment: ATG_Sp1_CIS: Attagene CIS-FACTORIAL HepG2 Assay for human Specificity Protein 1 (Sp1) (AID 2282961); conditions: HepG2 Sp1 cis-reporter transcription, actives raise or lower the signal
Chain of Transcription factor Sp1 (Homo sapiens) (P08047 whole entry, looked up): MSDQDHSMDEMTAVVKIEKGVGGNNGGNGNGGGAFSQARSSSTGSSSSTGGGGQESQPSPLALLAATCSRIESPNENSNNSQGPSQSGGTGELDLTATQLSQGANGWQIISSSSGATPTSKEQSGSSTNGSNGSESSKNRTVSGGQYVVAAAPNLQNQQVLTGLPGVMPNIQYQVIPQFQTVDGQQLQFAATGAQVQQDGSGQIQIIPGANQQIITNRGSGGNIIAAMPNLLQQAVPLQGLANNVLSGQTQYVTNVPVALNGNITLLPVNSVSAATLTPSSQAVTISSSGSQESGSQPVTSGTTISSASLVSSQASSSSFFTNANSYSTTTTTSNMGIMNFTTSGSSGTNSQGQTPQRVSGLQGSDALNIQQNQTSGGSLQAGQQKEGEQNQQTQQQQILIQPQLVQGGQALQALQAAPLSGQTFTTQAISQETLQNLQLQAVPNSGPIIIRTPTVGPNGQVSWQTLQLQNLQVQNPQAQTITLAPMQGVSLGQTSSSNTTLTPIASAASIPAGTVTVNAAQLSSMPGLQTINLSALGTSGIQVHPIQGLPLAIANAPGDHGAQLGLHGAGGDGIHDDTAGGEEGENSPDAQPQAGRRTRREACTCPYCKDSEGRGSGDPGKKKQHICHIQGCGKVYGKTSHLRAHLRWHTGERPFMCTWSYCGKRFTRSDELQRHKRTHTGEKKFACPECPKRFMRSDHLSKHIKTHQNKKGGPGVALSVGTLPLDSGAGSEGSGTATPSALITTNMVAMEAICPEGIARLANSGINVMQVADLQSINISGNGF
How it was run: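 Chemicals are dosed onto HepG2 cells transfected with multiple cis-promoter reporter constructs, and after 24 h reporter RNA is reverse-transcribed, PCR-amplified and resolved by capillary electrophoresis for fluorescence quantitation; activity is scored up or down against DMSO.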

[5] = ATG_SREBP_CIS: Attagene CIS-FACTORIAL HepG2 Assay for human Sterol Regulatory Element Binding (SREBP) (AID 2282962); conditions: HepG2 Attagene cis-factorial SREBP reporter, mRNA; actives raise or lower the signal
How it was run: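 Transfected HepG2 (cis-regulated reporter library, endogenous TFs) → compound 24 h → total RNA → oligo(dT) RT → reporter-specific PCR → FAM primer extension, HpaI cut → CE fluorescence. Fit bidirectional vs DMSO.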

[6] = biological target: Signal transducer and activator of transcription 3 (Homo sapiens) (UniProt P40763); experiment: ATG_STAT3_CIS: Attagene CIS-FACTORIAL HepG2 Assay for human Signal Transducer and Activator of Transcription 3 (STAT3) (AID 2282963); conditions: HepG2, Attagene cis-factorial STAT3 reporter transcription; actives raise or lower the signal
Chain of Signal transducer and activator of transcription 3 (Homo sapiens) (P40763 whole entry, looked up): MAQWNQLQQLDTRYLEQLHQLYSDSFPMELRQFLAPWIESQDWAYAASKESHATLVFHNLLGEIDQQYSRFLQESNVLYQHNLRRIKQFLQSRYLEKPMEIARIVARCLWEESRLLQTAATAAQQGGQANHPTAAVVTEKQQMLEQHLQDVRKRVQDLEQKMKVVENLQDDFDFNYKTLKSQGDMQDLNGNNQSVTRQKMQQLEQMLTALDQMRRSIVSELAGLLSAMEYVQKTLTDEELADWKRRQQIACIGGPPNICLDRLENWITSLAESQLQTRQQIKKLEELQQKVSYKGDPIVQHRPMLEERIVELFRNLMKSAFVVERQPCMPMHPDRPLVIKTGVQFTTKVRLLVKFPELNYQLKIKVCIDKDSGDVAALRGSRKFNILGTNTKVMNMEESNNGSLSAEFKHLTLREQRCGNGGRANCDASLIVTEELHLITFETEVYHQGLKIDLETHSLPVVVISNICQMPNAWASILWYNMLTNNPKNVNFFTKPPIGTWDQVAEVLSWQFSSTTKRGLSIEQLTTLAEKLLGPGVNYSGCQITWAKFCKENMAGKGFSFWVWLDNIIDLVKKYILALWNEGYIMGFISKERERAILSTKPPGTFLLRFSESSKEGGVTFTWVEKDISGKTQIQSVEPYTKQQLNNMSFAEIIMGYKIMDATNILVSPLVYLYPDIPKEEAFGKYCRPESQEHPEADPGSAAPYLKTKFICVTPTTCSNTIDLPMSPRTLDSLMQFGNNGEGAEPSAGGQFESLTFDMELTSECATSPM
How it was run: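 HepG2 cells transiently transfected with multiple cis-element-driven reporter units report endogenous transcription factor activity. After 24 h compound exposure, reporter mRNA is measured by RT-PCR, 6-FAM labelling, HpaI digestion and capillary electrophoresis. Fitted bidirectionally versus DMSO.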

[7] = ATG_TA_CIS: Attagene CIS-FACTORIAL HepG2 Assay for human TA Basal Promoter (AID 2282964); conditions: HepG2 Attagene CIS-factorial TA basal promoter reporter; actives raise or lower the signal
How it was run: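 Transient MRTU transfection of HepG2 preceded 24 h compound exposure. Reporter mRNA levels were then read by RT-PCR with capillary electrophoresis, and this background-control endpoint was fitted bidirectionally to DMSO.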

[8] = ATG_TCF_b_cat_CIS: Attagene CIS-FACTORIAL HepG2 Assay for human T-Cell-Factor with beta-catenin (TCF/b-cat) (AID 2282965); conditions: HepG2 TCF/beta-catenin cis-reporter transcription, actives raise or lower the signal
How it was run: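 HepG2 cells transiently transfected with cis-promoter-driven multiplexed reporter units; reporter mRNA measured 24 h after dosing by RT-PCR, FAM labelling, HpaI digestion and capillary electrophoresis. Bidirectional fitting relative to DMSO baseline.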

[9] = ATG_TAL_CIS: Attagene CIS-FACTORIAL HepG2 Assay for human TAL Basal Promoter (AID 2282966); conditions: HepG2 Attagene cis-factorial TAL promoter reporter; actives raise or lower the signal;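 also: background control endpoint measuring basal TAL promoter reporter mRNA not a specific factor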
How it was run: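 Fluorescence of labelled reporter cDNA fragments, resolved by capillary electrophoresis, gave the readout. Human HepG2 liver cells carried transiently transfected cis-element reporter units and were treated for 24 hours; activity was fitted bidirectionally against DMSO.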

[10] = ATG_TGFb_CIS: Attagene CIS-FACTORIAL HepG2 Assay for human Transforming Growth Factor (TGF) (AID 2282967); conditions: HepG2 Attagene CIS TGFb reporter, mRNA transcription; actives raise or lower the signal
How it was run: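 After a 24-hour incubation with compound, transfected HepG2 cells were lysed for RNA; reporter cDNA was amplified, fluorescently end-labeled and separated by CE. DMSO served as baseline for bidirectional fits.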

[11] = ATG_VDRE_CIS: Attagene CIS-FACTORIAL HepG2 Assay for human Vitamin D Receptor Element (VDRE) (AID 2282968); conditions: HepG2 VDRE cis-reporter transcription, actives raise or lower the signal
How it was run: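 Transiently transfected HepG2 cells carrying cis-regulated reporter transcription units were exposed for 24 h. Reporter mRNA was measured by RT-PCR with fluorescent labelling and capillary electrophoresis, and fitted in both directions against DMSO.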

[12] = biological target: Estrogen receptor (Homo sapiens) (UniProt P03372); experiment: ATG_ERa_TRANS: Attagene TRANS-FACTORIAL HepG2 Assay for human Estrogen Receptor alpha (ERa) (AID 2282970; active = hit-call score of the fitted dose curve at least 0.9, where 1 is the maximum); conditions: HepG2 Attagene TRANS ERa GAL4 reporter, mRNA
Chain of Estrogen receptor (Homo sapiens) (P03372 whole entry, looked up, the tested form may be a part): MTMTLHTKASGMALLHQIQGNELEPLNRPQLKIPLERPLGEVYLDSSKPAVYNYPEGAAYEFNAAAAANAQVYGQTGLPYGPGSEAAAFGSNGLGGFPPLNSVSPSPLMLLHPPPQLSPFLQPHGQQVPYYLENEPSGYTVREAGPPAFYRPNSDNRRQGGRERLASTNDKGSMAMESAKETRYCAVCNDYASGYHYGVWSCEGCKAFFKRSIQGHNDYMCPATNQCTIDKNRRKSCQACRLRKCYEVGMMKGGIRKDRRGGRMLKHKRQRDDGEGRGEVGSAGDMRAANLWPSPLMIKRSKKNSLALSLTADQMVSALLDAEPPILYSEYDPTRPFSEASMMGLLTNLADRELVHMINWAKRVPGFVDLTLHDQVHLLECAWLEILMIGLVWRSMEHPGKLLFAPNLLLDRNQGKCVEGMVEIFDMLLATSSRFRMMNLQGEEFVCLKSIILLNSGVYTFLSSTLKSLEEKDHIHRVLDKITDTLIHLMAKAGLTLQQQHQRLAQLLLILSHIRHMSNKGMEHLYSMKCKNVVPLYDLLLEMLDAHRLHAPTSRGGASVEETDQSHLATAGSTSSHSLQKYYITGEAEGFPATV
How it was run: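 Human liver HepG2, transient transfection of multiple GAL4-UAS reporter units; TRANS format (exogenous NR-Gal4 chimera). 24 h dosing. Readout: reporter mRNA, RT-PCR, 6-FAM primer extension, HpaI digest, capillary electrophoresis. Positive direction vs DMSO.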

[13] = biological target: X-box-binding protein 1 (Homo sapiens) (UniProt P17861); experiment: ATG_Xbp1_CIS: Attagene CIS-FACTORIAL HepG2 Assay for human X-box Binding Protein 1 (XBP1) (AID 2282972); conditions: HepG2 XBP1 cis-element reporter, Attagene multiplex; actives raise or lower the signal
Chain of X-box-binding protein 1 (Homo sapiens) (P17861 whole entry, looked up): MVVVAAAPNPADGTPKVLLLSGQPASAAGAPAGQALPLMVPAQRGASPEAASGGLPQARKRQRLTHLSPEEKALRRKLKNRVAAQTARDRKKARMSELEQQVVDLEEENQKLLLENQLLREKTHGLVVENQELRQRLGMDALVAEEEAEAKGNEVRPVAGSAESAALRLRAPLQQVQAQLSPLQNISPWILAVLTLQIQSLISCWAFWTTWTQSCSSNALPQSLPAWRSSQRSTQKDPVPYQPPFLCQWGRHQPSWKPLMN
How it was run: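 HepG2, transient MRTU transfection (cis-promoter driven), 24 h compound exposure. Total RNA → oligo(dT) RT → PCR → 6-FAM labeling → HpaI cut → CE. Bidirectional fit vs DMSO.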

[14] = ATG_PPRE_CIS: Attagene CIS-FACTORIAL HepG2 Assay for human Peroxisome Proliferator-activated Response Element (PPRE) (AID 2282958); conditions: HepG2 PPRE cis-element reporter, Attagene transcription factor profiling; actives raise or lower the signal
How it was run: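 DMSO served as negative control and baseline for bidirectional curve fitting. Signal came from PPRE-regulated reporter mRNA in HepG2 cells, measured 24 h post-dosing by RT-PCR, 6-FAM primer extension and capillary electrophoresis.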

[15] = biological target: Steroid hormone receptor ERR1 (Homo sapiens) (UniProt P11474); experiment: ATG_ERRa_TRANS: Attagene TRANS-FACTORIAL HepG2 Assay for human Estrogen-Related Receptor alpha (ERRa) (AID 2282971; active = hit-call score of the fitted dose curve at least 0.9, where 1 is the maximum); conditions: HepG2 Attagene TRANS reporter, ERRa transactivation
Chain of Steroid hormone receptor ERR1 (Homo sapiens) (P11474 whole entry, looked up, the tested form may be a part): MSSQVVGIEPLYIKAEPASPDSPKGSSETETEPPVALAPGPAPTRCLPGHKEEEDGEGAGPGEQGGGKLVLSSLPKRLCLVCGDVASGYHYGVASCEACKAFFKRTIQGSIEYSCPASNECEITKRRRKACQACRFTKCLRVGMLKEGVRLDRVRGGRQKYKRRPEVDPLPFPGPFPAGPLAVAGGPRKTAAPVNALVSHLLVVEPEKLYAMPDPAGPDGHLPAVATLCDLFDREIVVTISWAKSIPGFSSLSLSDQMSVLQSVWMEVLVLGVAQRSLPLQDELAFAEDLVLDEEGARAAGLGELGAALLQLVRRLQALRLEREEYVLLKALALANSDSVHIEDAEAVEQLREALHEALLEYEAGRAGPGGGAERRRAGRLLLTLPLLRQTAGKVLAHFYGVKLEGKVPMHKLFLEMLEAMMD
How it was run: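 Reporter transcript induction was quantified by RT-PCR and capillary electrophoresis of FAM-labelled, HpaI-cut products after 24 h treatment of HepG2 cells carrying transiently transfected GAL4-UAS reporter units and an exogenous ERRa-Gal4 fusion; activity scored as increase over DMSO.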

[16] = ATG_PBREM_CIS: Attagene CIS-FACTORIAL HepG2 Assay for human Phenobarbital-responsive Enhancer Module (PBREM) (AID 2282955); conditions: HepG2 PBREM cis-reporter, Attagene multiplexed transcription; actives raise or lower the signal
How it was run: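 Multiplexed cis-reporter readout in human hepatoma HepG2 cells; PBREM-regulated transcript quantified after 24 h exposure by fluorescent RT-PCR fragment analysis. Signal changes up or down fitted relative to DMSO.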

[17] = biological target: Androgen receptor (Homo sapiens) (UniProt P10275); experiment: ATG_AR_TRANS: Attagene TRANS-FACTORIAL HepG2 Assay for human Androgen Receptor (AR) (AID 2282973; active = hit-call score of the fitted dose curve at least 0.9, where 1 is the maximum); conditions: HepG2 Attagene TRANS-FACTORIAL AR reporter transcription
Chain of Androgen receptor (Homo sapiens) (P10275 whole entry, looked up, the tested form may be a part): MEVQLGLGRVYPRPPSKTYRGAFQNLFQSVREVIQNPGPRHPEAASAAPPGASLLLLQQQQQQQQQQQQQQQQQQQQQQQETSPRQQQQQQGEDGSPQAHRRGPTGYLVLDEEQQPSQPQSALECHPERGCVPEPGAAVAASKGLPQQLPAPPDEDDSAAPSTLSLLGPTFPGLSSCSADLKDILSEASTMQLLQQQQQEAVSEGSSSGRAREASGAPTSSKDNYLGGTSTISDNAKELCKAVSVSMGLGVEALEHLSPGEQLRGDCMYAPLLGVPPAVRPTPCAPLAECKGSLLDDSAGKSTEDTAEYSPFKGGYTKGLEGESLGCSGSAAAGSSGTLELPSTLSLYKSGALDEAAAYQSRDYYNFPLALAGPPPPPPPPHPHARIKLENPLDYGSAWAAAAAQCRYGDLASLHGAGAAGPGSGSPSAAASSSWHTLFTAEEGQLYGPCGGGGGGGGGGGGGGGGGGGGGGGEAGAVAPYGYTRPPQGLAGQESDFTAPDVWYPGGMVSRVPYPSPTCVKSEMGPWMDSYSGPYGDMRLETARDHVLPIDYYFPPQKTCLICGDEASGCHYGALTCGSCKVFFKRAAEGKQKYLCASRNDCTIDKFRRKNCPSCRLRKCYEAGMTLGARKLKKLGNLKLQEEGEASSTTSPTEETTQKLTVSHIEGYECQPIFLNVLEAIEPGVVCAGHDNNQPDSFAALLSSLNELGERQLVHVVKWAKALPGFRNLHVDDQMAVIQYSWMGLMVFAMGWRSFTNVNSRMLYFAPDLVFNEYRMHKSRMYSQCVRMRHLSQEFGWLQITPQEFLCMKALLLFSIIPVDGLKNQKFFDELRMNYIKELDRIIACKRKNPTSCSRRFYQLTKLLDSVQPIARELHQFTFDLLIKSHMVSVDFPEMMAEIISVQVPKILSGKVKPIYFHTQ
How it was run: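 Steps: transfect HepG2 with multiple GAL4-UAS reporter transcription units (TRANS format, exogenous NR-Gal4 protein); dose 24 h; isolate RNA, reverse-transcribe, PCR-amplify, FAM-label, HpaI-digest; resolve by capillary electrophoresis. Positive direction vs DMSO.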

[18] = biological target: Nuclear receptor subfamily 1 group I member 3 (Homo sapiens) (UniProt Q14994); experiment: ATG_CAR_TRANS: Attagene TRANS-FACTORIAL HepG2 Assay for human Constitutive Androstane Receptor (CAR) (AID 2282969; active = hit-call score of the fitted dose curve at least 0.9, where 1 is the maximum;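 also: activators raise reporter mRNA above DMSO so AC50 marks induction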); conditions: HepG2 Attagene TRANS-FACTORIAL CAR reporter
Chain of Nuclear receptor subfamily 1 group I member 3 (Homo sapiens) (Q14994 whole entry, looked up, the tested form may be a part): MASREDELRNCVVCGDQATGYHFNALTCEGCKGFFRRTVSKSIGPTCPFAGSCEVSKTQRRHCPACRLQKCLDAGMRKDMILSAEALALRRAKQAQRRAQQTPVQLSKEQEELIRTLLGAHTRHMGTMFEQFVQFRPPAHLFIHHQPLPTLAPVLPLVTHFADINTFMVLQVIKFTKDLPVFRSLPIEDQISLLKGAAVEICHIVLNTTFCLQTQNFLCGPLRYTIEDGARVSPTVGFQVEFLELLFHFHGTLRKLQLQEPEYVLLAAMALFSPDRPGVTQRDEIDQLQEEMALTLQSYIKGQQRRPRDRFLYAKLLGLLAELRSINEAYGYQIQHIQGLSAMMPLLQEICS
How it was run: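 HepG2 cells transiently transfected with GAL4-UAS reporter units; TRANS format reads activity of exogenous chimeric NR-Gal4 protein. After 24 h dosing, reporter mRNA quantified by RT-PCR, 6-FAM labelling and capillary electrophoresis; gain of signal fitted against DMSO.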

[19] = ATG_M_19_TRANS: Attagene TRANS-FACTORIAL HepG2 Assay for M19 Transcription Factor (Internal Marker) (AID 2282974; active = hit-call score of the fitted dose curve at least 0.9, where 1 is the maximum); conditions: HepG2 Attagene TRANS-FACTORIAL M19 internal marker reporter
How it was run: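 Multiplexed TRANS format: HepG2 liver cells bearing transient GAL4-UAS reporter units, chemical treatment 24 h, reporter transcripts quantified by RT-PCR plus capillary electrophoresis. DMSO defines baseline.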

Measured: AC50

CCOP(=S)(OCC)Oc1nc(Cl)n(C(C)C)n1
active: [1] 0.655 µM | [5] 5.98 µM | [11] 5.61 µM | [12] 29.9 µM
not listed: [14] | [15] | [16] | [17] | [18] | [19]
inactive: all other assays above

CC(C)N1C(=O)c2ccccc2NS1(=O)=O
active: [1] 12.1 µM | [5] 50 µM | [11] 14.9 µM
not listed: [16] | [17] | [18] | [19]
inactive: all other assays above

Nc1c(Cl)c(F)nc(OCC(=O)O)c1Cl
active: [1] 50 µM
not listed: [14] | [18] | [19]
inactive: all other assays above

CN=C=S
active: [14] 18.3 µM | [4] 13.3 µM | [5] 13.1 µM | [11] 50 µM
not listed: [15] | [17] | [18] | [19]
inactive: all other assays above

CO/N=C(/C1=NOCCO1)c1ccccc1Oc1ncnc(Oc2ccccc2Cl)c1F
active: [16] 5.03 µM | [1] 0.483 µM | [5] 1.25 µM | [13] 0.574 µM
not listed: [11] | [15] | [17]
inactive: all other assays above

COC(=O)NC(=S)Nc1ccccc1NC(=S)NC(=O)OC
active: [16] 21.3 µM | [1] 7.61 µM | [14] 34 µM | [11] 50 µM
not listed: [15] | [17] | [18] | [19]
inactive: all other assays above

Cc1nc(N(C)C)nc(OC(=O)N(C)C)c1C
active: [1] 50 µM
not listed: [15] | [16] | [17] | [18]
inactive: all other assays above
